The record followed here is the supplement of paper PMC13380429.

Assay [1] relates to Vero E6 infected with SARS-CoV-2. The assay is described as follows: morphology score (similarity to uninfected cells); higher = more like uninfected cells. The note with it: 24 h.
For assay [2] the test system is unchanged. The assay is described as follows: SARS-CoV-2 infection rate relative to infected DMSO; higher = more infection, active = 60 or less. The note with it: 24 h.

In assay [1], `O=C(O)C(=O)Nc1cccc(-c2nnn[nH]2)c1` [acitazanolast] (10 µM) displayed a morphology score of 0.235. Further, the SARS-CoV-2 infection rate in assay [2] was 95% (inactive).
Regarding `CCCc1c2oc(C(=O)O)cc(=O)c2cc2c(=O)cc(C(=O)O)n(CC)c12` [nedocromil] (10 µM), the morphology score in assay [1] was -0.0269. Further, the SARS-CoV-2 infection rate in assay [2] was 110% (inactive).
The like results for `Clc1ccc(Cn2c(CN3CCCC3)nc3ccccc32)cc1` [clemizole] (10 µM) were, in that order, 0.153 and 103% (inactive).
On the same counts, the results for `CCN(c1cc(-c2ccc(CN3CCOCC3)cc2)cc(C(=O)NCc2c(C)cc(C)[nH]c2=O)c1C)C1CCOCC1` [tazemetostat] (10 µM) are 0.0658 and 104% (inactive).
On the same counts, the results for `N[C@@H](Cc1cc(-c2ccc(Cl)cc2Cl)cc(CP(=O)(O)O)c1O)C(=O)O` (10 µM) are -0.167 and 107% (inactive).
As for `Cc1cccc(Nc2ccccc2C(=O)O)c1C` [mefenamic-acid] (10 µM), the morphology score in assay [1] came to 0.0628. Moreover, the SARS-CoV-2 infection rate in assay [2] is 99.5% (inactive).
Compound `CCc1oc2ccccc2c1C(=O)c1cc(Br)c(O)c(Br)c1` [benzbromarone] (10 µM) yielded a morphology score in assay [1] of 0.145. Also, the SARS-CoV-2 infection rate in assay [2] was 85.5% (inactive).
On the same counts, the results for `CO[C@H]1CC[C@@H](C(=O)c2ccc3nc4c(cc3c2)CCCO4)CC1` (10 µM) are 0.0672 and 104% (inactive).
In the case of `Cc1cc(-c2ncc(CC(=O)Nc3ccc(-c4cnccn4)cn3)cc2C)ccn1` (10 µM), in assay [1], the morphology score was -0.0828. In assay [2], the SARS-CoV-2 infection rate was 111% (inactive).
For the compound `OC[C@@H](O)[C@@H](O)[C@@H](O)CO` [ribitol] (10 µM), the morphology score in assay [1] came to 0.073. Moreover, the SARS-CoV-2 infection rate in assay [2] was 105% (inactive).
In assay [1], `C(=C\c1ccccc1)/CN1CCN(CCOC(c2ccccc2)c2ccccc2)CC1` (10 µM) registered a morphology score of 0.33. Further, the SARS-CoV-2 infection rate in assay [2] is 82.5% (inactive).
The like results for `C[C@H](Nc1cc2c(-c3ccc4c(c3)OCO4)noc2cn1)c1ccccc1` (10 µM) were, in that order, 0.191 and 84.5% (inactive).
On the same counts, the results for `CC(=O)C(=Cc1cc(O)c(O)c([N+](=O)[O-])c1)C(C)=O` [nitecapone] (10 µM) are 0.103 and 102% (inactive).
The like results for `COc1cc(C)nc(-n2nc(C)cc2OC)n1` [epirizole] (10 µM) were, in that order, 0.0529 and 111% (inactive).
In turn, `Cc1cc(C(C)(C)C)c(O)c(C)c1CC1=NCCN1` [oxymetazoline] (10 µM) displayed a morphology score in assay [1] of 0.233. The SARS-CoV-2 infection rate in assay [2] is 100% (inactive).
Take `CCCCOc1c(C(=O)c2c(F)cc(C)cc2F)c[nH]c2nncc1-2` (10 µM): the morphology score in assay [1] is 0.383. For the same compound, the SARS-CoV-2 infection rate in assay [2] is 104% (inactive).
On the same counts, the results for `CCC(=O)O[C@@H](O[P@@](=O)(CCCCc1ccccc1)CC(=O)N1C[C@H](C2CCCCC2)C[C@H]1C(=O)O)C(C)C` [fosinopril] (10 µM) are -0.0286 and 104% (inactive).
On the same counts, the results for `CN1[C@@H]2C[C@@H](OC(=O)[C@H](CO)c3ccccc3)C[C@H]1[C@@H]1O[C@@H]12` (10 µM) are 0.141 and 97.5% (inactive).
Compound `CC[C@]1(O)C[C@@H]2CN(CCc3c([nH]c4ccccc34)[C@@](C(=O)OC)(c3cc4c(cc3OC)N(C)[C@H]3[C@@](O)(C(N)=O)[C@H](O)[C@]5(CC)C=CCN6CC[C@]43[C@@H]65)C2)C1` [vindesine] (10 µM) registered a morphology score in assay [1] of -0.107. Moreover, the SARS-CoV-2 infection rate in assay [2] was 103% (inactive).
Take `NC(=O)c1noc([C@H](CCCC2CCCCC2)CC(=O)NO)n1` (10 µM): the morphology score in assay [1] stood at 0.51. The SARS-CoV-2 infection rate in assay [2] was 85% (inactive).
In assay [1], `CC(C)c1nc(CN(C)C(=O)N[C@H](C(=O)N[C@@H](Cc2ccccc2)C[C@H](O)[C@H](Cc2ccccc2)NC(=O)OCc2cncs2)C(C)C)cs1` [ritonavir] (10 µM) displayed a morphology score of 0.0318. Besides, the SARS-CoV-2 infection rate in assay [2] is 104% (inactive).
The compound `C/C(=N\NC(=O)[C@@H]1C(=O)NC[C@H]1c1ccccc1)c1cccc(Br)c1` (10 µM) displayed a morphology score in assay [1] of -0.162. The SARS-CoV-2 infection rate in assay [2] was 112% (inactive).
Consider `CCOP(=S)(OCC)Oc1ccc2c(C)c(Cl)c(=O)oc2c1` [coumophos] (10 µM), for which the morphology score in assay [1] is -0.0715. In addition, in assay [2], the SARS-CoV-2 infection rate is 110% (inactive).
The compound `C[C@@H]1CN([C@H]2CC[C@](C#N)(c3ccc(F)cc3)CC2)CC[C@]1(C(=O)O)c1ccccc1` [levocabastine] (10 µM) yielded a morphology score in assay [1] of -0.0824. The SARS-CoV-2 infection rate in assay [2] is 112% (inactive).
As for `O=c1ccn([C@@H]2O[C@H](COP(=O)(O)OP(=O)(O)OP(=O)(O)O)[C@@H](O)[C@H]2O)c(=O)[nH]1` (10 µM), the morphology score in assay [1] turned out to be 0.267. Also, the SARS-CoV-2 infection rate in assay [2] was 97% (inactive).
The like results for `CCCCNc1ccc(C(=O)OCCN(C)C)cc1` [tetracaine] (10 µM) were, in that order, -0.144 and 116% (inactive).
The like results for `CCc1nc2ccc(Cl)cn2c1C(=O)NCc1ccc(N2CCC(c3ccc(OC(F)(F)F)cc3)CC2)cc1` (10 µM) were, in that order, 0.0715 and 96% (inactive).
